This note sets out measurements from PubChem BioAssay (NCATS).

Inconclusive results are not listed. Activity calls are given as the source filed them. Unless noted, the call rests on the fitted dose curve; in most records, active means well fitted curve in the direction sought with a large enough effect; inconclusive means small, poorly fitted or top-dose-only effect, or another doubt; inactive means no such curve, though single readings can be large; an effect the other way counts as inactive or inconclusive.

Test [1] has as its system Zika virus NS2B-NS3 protease (linked). In words: 384 well plate NINDS AMC confirmatory qHTS for Zika virus inhibitors (AID 1347163). Further: nearly all actives have a fitted effect of over 50% in size. Further: potency means the concentration at half of the fitted maximal effect.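 On activity change, negative = inhibition: linked protease at 5 30 or 60 nM final depending on run; fluorescence of AMC released from Ac-VKTGKR-AMC peptide cleaved by the protease; top concentration of the series differs between compounds; 0% = no-inhibitor control and -100% = no-enzyme control.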 In a few lines:
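Linked protease 5/30/60 nM final; cpds up to 1 mM final, ~15 min preinc. Substrate Ac-VKTGKR-AMC 30 microM final. RT, dark, 25 min; FI ex 355/em 460; normalized to no-enzyme/no-inhibitor ctrls.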

Test [2] concerns the target Cytochrome P450 2D6 (Homo sapiens) (UniProt P10635). In words: Cytochrome P450 family 2 subfamily D member 6 (CYP2D6) small molecule antagonists: luciferase biochemical (cell-free) qHTS assay (AID 1645840; active means well fitted curve in the direction sought with a large enough effect in the repeat runs; an effect the other way counts as inactive or inconclusive; further: potency means the concentration at half of the fitted maximal effect; nearly all actives have a fitted effect of over 55% in size). In a few lines: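 P450-Glo luminescent screen: recombinant CYP2D6 enzyme–proluciferin substrate mix preincubated with compound 10 min at room temperature, then NADPH regeneration added for 1 h at room temperature. Detection reagent added for 20 min; luciferin light read as relative luminescence units.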

In test [3] the target is Cytochrome P450 2C9 (Homo sapiens) (UniProt P11712). As to the kind of experiment: Cytochrome P450 family 2 subfamily C member 9 (CYP2C9) small molecule antagonists: luciferase biochemical (cell-free) qHTS assay (AID 1645842; active means well fitted curve in the direction sought with a large enough effect in the repeat runs; an effect the other way counts as inactive or inconclusive; further: potency means the concentration at half of the fitted maximal effect; nearly all actives have a fitted effect of over 55% in size). In a few lines:
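Luminescence, after 20 min with luciferin detection reagent, reflected CYP2C9 turnover during a 1 h NADPH-driven reaction at 37C. Enzyme-substrate mix contained 0.4% bovine serum albumin and was preincubated with compound 10 min at room temperature.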

Test [4] is described as follows: Confirmatory screen NINDS Rhodamine qHTS for Zika virus inhibitors (AID 1347161). Further: nearly all actives have a fitted effect of over 60% in size. Further: potency means the concentration at half of the fitted maximal effect.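 On activity change, negative = inhibition: purified Zika NS2B-NS3 protease with linked NS2B cofactor domain and Rhodamine110 peptide substrate; plate controls were no-inhibitor control for no effect and no-enzyme control for full effect.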 The essentials: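 Each compound, titrated, sat 15 min with 25 nM linked protease before 1.5 microM Rhodamine110 substrate went in. Fluorescence gain over the next 15 min, in pH 8.0 Tris with Tween 20, gave Hill-fitted curves.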
Test [5] concerns Zika virus NS2B-NS3 protease (linked construct). In words: 384 well plate NINDS Rhodamine confirmatory qHTS for Zika virus inhibitors (AID 1347164).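 Further: fluorescence from protease cleavage of Ac-LKRR-rhodamine 110 substrate; nearly all actives have a fitted effect of over 65% in size.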 Further: potency means the concentration at half of the fitted maximal effect.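 On activity change, negative = inhibition: top concentration of the series differs between compounds; plate controls were no-inhibitor control for no effect and no-enzyme control for full effect.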 In a few lines: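 Enzyme (final 5/30/60 nM) + cpd (DMSO), ~15 min; add Ac-LKRR-Rd 10 microM final; 25 min RT, dark; FI ex 485/em 538; normalized to no-enzyme, no-inhibitor ctrls; aprotinin intraplate ctrl.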
Test [6] in a line: Primary qHTS for small molecule stabilizers of the endoplasmic reticulum resident proteome: Secreted ER Calcium Modulated Protein (SERCaMP) assay (AID 1508630). Further: on the % scale 0 is the no-effect control and ±100 the full control effect. In a few lines: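 GLuc-SERCaMP-expressing SH-SY5Y cells, pretreated 16 h with compound, are challenged with thapsigargin to empty ER calcium stores; after 4 h, coelenterazine is added directly to the medium and luminescence is imaged.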

The nature of test [7]: Confirmation and Secondary Assay for Modulators of Hemoglobin Beta Chain Splicing at IVS2 654 locus (AID 910).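 Further: HeLa cells stably carrying EGFP split by mutant beta-globin IVS2-654 intron; per-well total GFP intensity by laser scanning cytometry after 2-day treatment; % of control where 0% means no effect.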 The essentials:
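Readout: per-well total peak green fluorescence (488 nm ex, 500–520 nm em) from objects 5–250 µm, reflecting correct splicing of an EGFP-654 reporter. Compounds were applied for 2 days at 37 °C to overnight-plated HeLa EGFP-654 cells; controls were DMSO and 500 nM IVS2-654 PNA.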

Test [8] can be described thus: Confirmation and Secondary Assay for Modulators of Hemoglobin Beta Chain Splicing at IVS2 705 locus (AID 930).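 Further: HeLa cells stably expressing the EGFP-705 splicing reporter; GFP fluorescence per well restored by corrected splicing of the IVS2-705 intron in EGFP; % of control where 0% means no effect.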 In a few lines: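 HeLa EGFP-705 reporter; 500 cells/well, o/n 37C 5% CO2; cpd 2 d; 488 ex/500-520 em laser scan; total peak GFP intensity/well. Ref: 500 nM […] antisense PNA.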
Test [9] is described as follows: qHTS Assay for Lipid Storage Modulators (AID 1519; calls by dose curve; on activity change, negative = inhibition: on the % scale 0 is the no-effect control and ±100 the full control effect). To be noted: Drosophila S3 cells, BODIPY lipid droplet/cell ratio, laser cytometry, cells loaded with oleic acid; for activity change, negative = inhibition: at 57.5 µM (top of the series). In a few lines: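 Cells seeded at 5,000 per well were treated with compounds over a concentration series and loaded with oleic acid (400 uM, as added). Lipid droplet fluorescence (488 nm excitation, 500-530 nm channel) was read by laser-scanning cytometry and normalized to 20 uM Triacsin C.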

Test [10] in a line: qHTS drug screen for cell cycle checkpoint inhibitors in PARPi-resistant BRCA-mutant ovarian cancer cell lines. (AID 1963452; calls by dose curve). The note with it: PEO1/OlaR viability, CellTiter-Glo luminescence, 96 h, stronger effect = lower value. The essentials:
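PEO1, PEO4 and PEO1/OlaR ovarian cancer cells, 600 per well, exposed 96 h at 37C to a dilution series. Viability read by CellTiter-Glo luminescence, normalized to DMSO and empty wells; activity summarized as Z-AUC.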

The mark [11] stands for this setting: measured here: cell count channel max response.
Setting [12] is: measured here: lipid channel max response.

Chain of Cytochrome P450 2D6 (Homo sapiens) (P10635 whole entry, looked up): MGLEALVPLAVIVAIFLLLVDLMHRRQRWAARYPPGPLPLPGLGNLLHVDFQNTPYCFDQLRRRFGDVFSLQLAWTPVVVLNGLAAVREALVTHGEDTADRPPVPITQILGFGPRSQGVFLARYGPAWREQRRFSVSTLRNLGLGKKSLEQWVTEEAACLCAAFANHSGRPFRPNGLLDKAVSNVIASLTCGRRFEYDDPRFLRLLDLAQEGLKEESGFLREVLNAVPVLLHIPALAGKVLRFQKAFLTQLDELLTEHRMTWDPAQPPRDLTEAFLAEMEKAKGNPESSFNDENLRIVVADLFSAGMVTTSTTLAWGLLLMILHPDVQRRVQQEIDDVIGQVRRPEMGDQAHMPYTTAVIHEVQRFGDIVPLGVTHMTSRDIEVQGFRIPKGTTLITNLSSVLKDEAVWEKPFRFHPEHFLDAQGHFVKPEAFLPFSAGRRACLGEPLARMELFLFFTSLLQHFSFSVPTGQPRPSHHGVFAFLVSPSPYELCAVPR
Chain of Cytochrome P450 2C9 (Homo sapiens) (P11712 whole entry, looked up): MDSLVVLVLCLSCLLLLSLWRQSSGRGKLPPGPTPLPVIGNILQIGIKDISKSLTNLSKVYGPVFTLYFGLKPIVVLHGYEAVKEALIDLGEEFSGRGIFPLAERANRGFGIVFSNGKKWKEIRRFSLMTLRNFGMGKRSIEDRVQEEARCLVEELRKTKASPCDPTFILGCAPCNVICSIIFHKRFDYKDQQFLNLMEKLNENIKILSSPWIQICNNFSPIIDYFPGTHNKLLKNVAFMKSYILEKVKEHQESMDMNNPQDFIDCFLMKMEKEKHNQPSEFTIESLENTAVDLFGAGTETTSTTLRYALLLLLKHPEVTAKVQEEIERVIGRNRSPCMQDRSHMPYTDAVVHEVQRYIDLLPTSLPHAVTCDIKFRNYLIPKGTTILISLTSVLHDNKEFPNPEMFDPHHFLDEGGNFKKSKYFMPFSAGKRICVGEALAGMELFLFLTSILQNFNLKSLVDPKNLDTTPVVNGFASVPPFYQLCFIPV

For the compound `Cc1ccc(Nc2nnc(-c3ccc(C)c(S(=O)(=O)NCc4nc5ccccc5[nH]4)c3)c3ccccc23)cc1`, the Potency entry in [1] was “inactive”. Also, the results for the Potency in test [2] and in test [3] were 6.01 µM (active) and 5.35 µM (active), respectively.
On to `C=C1c2c(Cl)ccc(O)c2C(O)=C2C(=O)[C@]3(O)C(O)=C(C(N)=O)C(=O)[C@@H](N(C)C)[C@@H]3[C@@H](O)C12` (some centres not stated), for which the Potency in [4] was 13.9 µM (active); in test [1], 70.8 µM (active); in test [5] it was 20 µM (active). For the same compound, the Potency result in [6] is “inactive”.
As to `O=C(Nc1ccc(C(=O)OCc2cc(=O)n3nc(C4CC4)sc3n2)cc1)c1cccc(Cl)c1`, the Potency result in test [1] and in test [5] was “inactive” in each case.
As to `CN(C)c1cc(CNCC(C)(C)C)c(O)c2c1C[C@H]1C[C@H]3[C@H](N(C)C)C(=O)C(C(N)=O)=C(O)[C@@]3(O)C(=O)C1=C2O`, the Potency entry in [4] is “inactive”. The Potency in [1] was 178 µM (active); in test [5] it was 158 µM (active).
Take `O=C(OC1Cc2c(O)cc(O)cc2OC1c1cc(O)c(O)c(O)c1-c1c(C2Oc3cc(O)cc(O)c3CC2OC(=O)c2cc(O)c(O)c(O)c2)cc(O)c(O)c1O)c1cc(O)c(O)c(O)c1` (configuration not stated): the call in [7] and in [8] was inactive. Further, the activity change, negative = inhibition in test [9] was 6.84% (inactive). Moreover, the max response in [9] (setting [11]) is 16.9%; in [9] (setting [12]), 25.4%. In addition, the Potency in test [4] and in [1] was 20 µM (active) in each case. Also, in test [5], the Potency result was “inactive”.
Regarding `COc1cc(/C=C/C(=O)O)ccc1O`, the outcome in test [7] and in test [8] was inactive. The activity change, negative = inhibition in test [9] is 8.29% (inactive). Moreover, the max response in test [9] (setting [11]) turned out to be 5.04%; in [9] (setting [12]), 17.5%.
Take `Cc1ccc(S(=O)(=O)Nc2cc(SCC(=O)O)c(O)c3ccccc23)cc1[N+](=O)[O-]`: the Potency in test [4] was 6.98 µM (active); in test [1] it was 31.6 µM (active). For the same compound, the activity change, negative = inhibition in test [5] is -280% [at 100 µM] (inactive).
Regarding `CC(C)CN1CC(CNC(=O)c2ccc(Oc3ccccc3)cc2)Oc2ccnc(-c3ccc(OCC(=O)O)cc3)c2C1=O` (configuration not stated), the Potency in test [5] is 28.2 µM (active).
Consider `CC1(C)CC[C@]2(C(=O)O)CC[C@]3(C)C(=CC[C@@H]4[C@@]5(C)C[C@@H](O)[C@H](O)C(C)(C)[C@@H]5CC[C@]43C)[C@@H]2C1`, for which the Z-AUC was 1.45 (inactive) in [10], 0.722 in test [10] (measured here: PEO1 parental Z-AUC) and 0.511 in test [10] (measured here: PEO4 Z-AUC).
